# Screens: PubChem, National Center for Advancing Translational Sciences (NCATS)
# D1 agonist: agonists of human D1 dopamine receptor; P21728; HEK293 T-REx D1 cells, calcium flux, agonist mode; activation, % at 2 µM; 360,000 compounds, 1% hits; AID 504660; in the data active means activation above about 30%; further: 0% is about no effect
# Target sequence (P21728 whole entry, looked up): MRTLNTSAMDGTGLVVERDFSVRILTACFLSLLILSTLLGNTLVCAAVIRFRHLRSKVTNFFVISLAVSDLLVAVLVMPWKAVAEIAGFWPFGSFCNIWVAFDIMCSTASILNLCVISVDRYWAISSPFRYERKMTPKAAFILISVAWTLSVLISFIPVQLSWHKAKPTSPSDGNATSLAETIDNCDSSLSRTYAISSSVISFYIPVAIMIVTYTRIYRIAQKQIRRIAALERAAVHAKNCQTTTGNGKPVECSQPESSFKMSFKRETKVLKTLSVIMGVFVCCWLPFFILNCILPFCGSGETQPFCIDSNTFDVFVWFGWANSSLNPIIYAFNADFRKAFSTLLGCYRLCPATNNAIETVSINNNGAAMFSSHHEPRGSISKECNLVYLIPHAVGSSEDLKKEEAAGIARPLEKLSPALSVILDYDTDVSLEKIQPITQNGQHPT
#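 Tetracycline-induced HEK293 TREx D1 cells, force-coupled to calcium signalling, were dye-loaded with a no-wash calcium kit. Compound was pin-added after a 10 s baseline. Fluorescence was read kinetically at 1 cycle/s for 180 s, with calcium rises flagged as agonism.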
# TRPV1 agonist: activates the human vanilloid receptor TRPV1. TRPV1-expressing cells, Fluo-8 calcium influx, agonist mode. 320,000 compounds, 0.19% hits. Q8NER1. activation, % at 8.33 µM. AID 540275; in the data active means activation above about 80%; inconclusive means between about 30% and that limit; further: 0% is about no effect
#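 Fluo-8 calcium influx in TRPV1-expressing cells, kinetic read (ex 480/em 520 nm). Compound added and read 3 min for agonist activity, followed by capsaicin at EC20 final and 2 min further read for enhancement.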
# D1 PAM: potentiators of human D1 dopamine receptor; P21728; potentiation, % at 10 µM; 360,000 compounds, 0.036% hits; HEK293 TREx D1 cells, calcium flux, dopamine EC20 potentiation; AID 504651; in the data active means potentiation above about 30%; further: 0% is about no effect
# D1 antag: human D1 dopamine receptor antagonism | P21728 | AID 504652 | HEK293 TREx D1 cells, calcium flux, dopamine EC80; active compounds read low | 360,000 compounds, 3.2% hits | activity change, negative = inhibition, % at 10 µM; in the data active means activity change below about -30%; further: on the % scale 0 is the no-effect control and ±100 the full control effect
#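 Tetracycline-induced HEK293 T-REx cells with force-coupled D1 receptor were loaded with a no-wash calcium dye. Compound was added after a 10 s baseline and read kinetically for 180 s; EC80 dopamine was then added and calcium flux followed another 180 s.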
# TRPV1 PAM: potentiators of human vanilloid receptor 1 (TRPV1); TRPV1-expressing cells, Fluo-8 calcium influx, capsaicin EC20 potentiation; potentiation, % at 8.33 µM; 320,000 compounds, 0.02% hits; AID 540277; in the data active means potentiation above about 80%; inconclusive means between about 30% and that limit; further: 0% is about no effect
#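 Cells expressing TRPV1 were dye-loaded with Fluo-8 and read kinetically: 10 s baseline, 3 min after compound (agonist portion), then 2 min after EC20 capsaicin (allosteric enhancer portion). Calcium-bound dye fluorescence at 480/520 nm.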
# Active calls of the source: *; ? = inconclusive; . = not tested or not shown. Sampled rows, rich in hits. Any-hit rate of the full collection: about 4.2%.
SMILES,D1 agonist,TRPV1 agonist,D1 PAM,D1 antag,TRPV1 PAM
Cc1cc(N2CCN(c3cccc(C)c3C)CC2)n2cnnc2n1,2,.,-1,1,.
CCCCCNc1nc2sc3c(c2c(=O)n1-c1cccc(Cl)c1)CCN(C)C3,0,-1,-5,-85*,-33
CC(=O)c1ccc(N2C(=O)N(Cc3cc(C)ccc3C)c3ccccc3S2(=O)=O)cc1,11,.,-2,18,.
Cc1ccc(/C=N/NC(=O)c2ccc(-n3cnnn3)cc2)cc1,23,80*,1,1,-10
S=C(Nc1ccccc1Cl)N(Cc1ccccc1)Cc1ccccn1,7,-9,-3,-19,132*
Cc1cc(C)cc(-n2c(SCC(N)=O)nc3c([nH]c4ccccc43)c2=O)c1,0,.,-4,-1,.
CC(C)(C)OC(=O)Cc1nnc(C(C(=O)OCc2ccccc2)c2ccccc2)s1 (stereo not given),15,.,-2,4,.
CCOc1ccc(CCNC(=O)Cn2ccc3cc(S(=O)(=O)N4CCCCCC4)ccc32)cc1,6,.,-3,9,.
Cc1cc(C)c2c(c1)/C(=N/NS(=O)(=O)c1ccccc1)CCC2,6,-2,7,-97*,2
COc1cccc(C(c2ccccc2)N2C3CCC2CN(S(=O)(=O)c2ccc(F)cc2)CC3)c1 (stereo not given),62*,18,-3,-1,?
CCOC(=O)c1cccc(NC(=O)Cn2c(=O)c3cccn3c3ccccc32)c1,20,.,-3,-1,.
O=S(=O)(c1ccc2c(c1)OCCO2)N1CCN(S(=O)(=O)c2ccc3c(c2)OCCO3)CC1,1,.,7,-5,.
COc1ccc(C2C(C(=O)N3CCN(c4ccccc4)CC3)c3ccccc3C(=O)N2C)cc1 (stereo not given),-2,1,-7,-41*,9
CN(CC(=O)NCc1cccs1)S(=O)(=O)c1cccc2cccnc12,1,0,.,7,9
COC(=O)c1ccc(NC(=O)CC2C(=O)N(c3cccc(F)c3)C(=O)N2CC(C)C)cc1 (stereo not given),10,.,0,-33*,.
Cc1cccc(S(=O)(=O)NC2CCN(C#N)C2)c1 (stereo not given),6,.,-3,-16,.
Cc1ccccc1N1C(=O)C(Cl)=C(N2CCCCCC2)C1=O,3,28,-4,-7,-26
O=C(N/N=C/c1ccc(-c2ccccc2)o1)c1ccccc1O,9,.,-12,-32*,.
CCOc1cc(CNCCc2ccc(S(N)(=O)=O)cc2)ccc1OCc1ccc(Cl)cc1,79*,0,-16,-56*,-10
CCN1CCOC(=O)C1CC(=O)Nc1cc(Cl)ccc1C (stereo not given),-1,.,-5,-1,.
Cc1ccc(-n2ncc3c(NCCCc4ccccc4)ncnc32)cc1,3,.,-2,-17,.
CCc1ccc(N2CCn3c2nc2c3c(=O)n(Cc3c(F)cccc3Cl)c(=O)n2C)cc1,6,.,-2,-21,.
C#CCNC(=O)C1=C[C@@H](C2CCCCC2)C[C@@H](OCc2ccc(CO)cc2)O1,0,15,-5,-13,-3
Cc1ccc(C(=O)N2CCN3C(=O)c4ccccc4C23c2ccccc2)cc1 (stereo not given),2,7,-3,-38*,-8
Cn1c(-c2ccc(F)cc2)cnc1NCc1cccc(F)c1,1,-1,-12,-10,1
SMILES,D1 agonist,TRPV1 agonist,D1 PAM,D1 antag,TRPV1 PAM
CN1CCN(c2ccc(S(=O)(=O)N3CCCCC3)cc2NC(=O)c2ccc(C#N)cc2)CC1,1,-1,-2,-45*,0
COc1ccc(CNc2ncnc3c2[nH]c2ccccc23)cc1,33*,17,-2,-42*,1
COc1ccc(-c2ccc(CNCCCSc3nnnn3C)o2)cc1Cl,37*,.,-1,-5,.
COc1ccc(N2CCN(S(=O)(=O)c3c(C(=O)N4CCOCC4)c(C)n(C)c3C)CC2)cc1,4,2,-1,-35*,-22
C/C=C/c1ccc(OCC(=O)Nc2ccc(OC)c(OC)c2)c(OC)c1,4,3,-4,-38*,12
O=C(COc1ccc2ccccc2c1)Nc1ccc(Cc2ccncc2)cc1,27,?,-8,-34*,-1
Cc1c(NC(=O)c2cc(-n3cnnc3)ccc2Cl)cccc1-c1nc2ccccc2o1,0,0,-23,-44*,21
CCOc1ccc(NC(=O)CC(NC(C)=O)c2ccccc2)cc1S(=O)(=O)N1CCCC1 (stereo not given),1,-1,-2,11,7
Cn1ncc2c(=O)n(CC(=O)NC34CC5CC(CC(C5)C3)C4)cnc21,2,1,3,-34*,-3
CCOc1ccc(NS(=O)(=O)c2ccc3[nH]cc(C(=O)NCc4ccccc4)c(=O)c3c2)cc1,6,.,-3,-2,.
O=C(CSc1nc2c([nH]c3ccccc32)c(=O)n1-c1cccc(C(F)(F)F)c1)N1CCc2ccccc21,0,.,0,4,.
O=C(NCCN1CCOCC1)c1ccc2c(c1)N(Cc1c(F)cccc1Cl)C(=O)c1ccccc1S2,2,5,3,18,-4
COc1cc(C2C3=C(CC(C)(C)CC3=O)Nc3ccccc3N2C(C)=O)cc(OC)c1OC (stereo not given),3,-7,-5,-32*,5
COc1ccc(C)cc1NS(=O)(=O)c1cc(Br)cc2c1N(C(C)=O)C(C)C2 (stereo not given),-1,.,1,-11,.
O=C(CN1C(=O)NC2(CCCC2)C1=O)Nc1cc(Cl)ccc1N1CCCCC1,42*,1,0,2,10
Brc1ccc(COc2ncnc3ccccc23)cc1,1,0,-1,-15,12
Cc1cc(NC2CCCCC2)nc2ccccc12,23,10,-6,-33*,-1
CC(Oc1ccccc1)C(=O)OCC(=O)Nc1sccc1C(N)=O (stereo not given),14,5,-3,-34*,7
CCNC(=S)N(CCc1c(C)[nH]c2ccc(F)cc12)Cc1cccnc1,11,-8,-6,-3,-1
CN1/C(=C\C=C2/C(=O)Oc3ccccc3C2=O)C(C)(C)c2ccccc21,545*,107*,20,89,-6
CCCCCn1nc(C(=O)N(CCOC)c2c(N)n(CCCC)c(=O)[nH]c2=O)c2ccccc2c1=O,-2,-2,-5,-3,-12
CC(NC(=O)Nc1cccc([N+](=O)[O-])c1)(C(F)(F)F)C(F)(F)F,26,?,2,-36*,-14
O=C(Nc1cccnc1)C1CCN(S(=O)(=O)c2cccs2)CC1,1,?,-6,-32*,-12
COc1ccc(F)cc1S(=O)(=O)N1CCCN(S(=O)(=O)c2cc(F)ccc2OC)CC1,9,2,0,-30*,-2
Cc1ccc(N=CC2=C(O)CC(c3ccco3)CC2=O)cc1 (stereo not given),3,12,3,-38*,-10
O=[N+]([O-])c1ccc(N2CCCCCC2)c([N+](=O)[O-])c1,2,22,-12,-53*,-17
CC(=O)N1CCc2cc(S(=O)(=O)NC(CC(C)C)C(=O)NCCc3ccccc3)ccc21 (stereo not given),-1,.,-1,14,.
